Not all results are given here.
ATXN viability = viability counter-screen for ATXN expression inhibitors; Potency, µM (top dose mostly 56.7 µM), usual class: cytotoxic; actives 0.49% (n = 400,000); S2 cells (HEK-293 line with an ATXN2-luciferase reporter) viability, CellTiter-Fluor protease fluorescence, 24 h; note: nearly all actives have a fitted effect of over 40% in size
HepG2 tox = kills HepG2 cells in TGF-b inhibitor counter-screen; actives 0.76% (n = 410,000); Potency, µM (top dose mostly 46.1 µM), most hits filed as cytotoxic; AID 588856; HepG2 CAGA-GFP viability, ATP luminescence, 18 h
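CellTiter-Glo luminescence gave cytotoxicity after 18 hours at 37 degrees C. The cells were HepG2 CAGA-GFP in 1% FBS DMEM, stimulated with 500 pg/mL TGF-beta after compound addition. %Activity was normalised to no-cell wells (complete cell-killing) and DMSO (no toxicity), and curves were fitted and classified.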
TGFb SMAD3 inh = TGF-b pathway inhibition | HepG2 CAGA-GFP TGF-b/SMAD3 reporter, GFP fluorescence, 18 h; TGF-beta stimulated, 500 pg/mL final | Potency, µM (doses to about 46.1 µM), hits mostly inhibitors | actives 1.2% (n = 410,000) | AID 588855; note: nearly all actives have a fitted effect of over 65% in size
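First, reporter cells (HEPG2 CAGA-GFP) rested 2 h at 37 degrees C. Next, compounds were pinned in and TGF-beta added to 500 pg/mL final. After 18 h, GFP was imaged per cell and summed per well.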
DRD3 agonist = agonists of human D3 dopamine receptor; P35462; D3R DiscoveRx beta-arrestin cells, luminescence, 90 min; max activation, %; actives 0.58% (n = 410,000); in the data active = max activation above about 30%
Target sequence (P35462 whole entry, looked up): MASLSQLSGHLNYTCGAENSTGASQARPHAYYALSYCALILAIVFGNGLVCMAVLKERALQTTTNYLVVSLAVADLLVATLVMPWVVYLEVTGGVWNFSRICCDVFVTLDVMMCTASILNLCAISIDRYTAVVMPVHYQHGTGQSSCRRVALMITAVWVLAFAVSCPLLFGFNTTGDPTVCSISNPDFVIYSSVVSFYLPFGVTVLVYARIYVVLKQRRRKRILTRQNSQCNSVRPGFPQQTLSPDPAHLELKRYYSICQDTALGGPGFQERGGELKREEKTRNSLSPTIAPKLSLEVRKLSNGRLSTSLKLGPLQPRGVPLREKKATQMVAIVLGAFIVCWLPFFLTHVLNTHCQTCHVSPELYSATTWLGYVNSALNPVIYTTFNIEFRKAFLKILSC
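Agonist mode: compounds and dopamine controls were applied to plated cells for 90 min at 37 degrees C after an overnight attachment at 1500 cells/well. Luminescent read-out followed 30 - 60 minutes at room temperature with DiscoveRx detection reagent.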
DRD3 antagonist = blocks the human D3 dopamine receptor | P35462 | D3R cells, DiscoveRx beta-arrestin luminescence, antagonist mode; hits give low values | max response, negative = inhibition, % | actives 2.5% (n = 360,000); in the data active = max response below about -50%; inconclusive = no clear call, values can overlap the other calls
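Cells expressing the human receptor were seeded at 1500 cells/well, incubated overnight at 37 degrees C in 5% CO2, then exposed to library compounds with dopamine controls for 90 minutes at 37 degrees C before luminescent detection.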
ATXN2 expr inh = inhibitors of ATXN2 expression; AID 1745845; Potency, µM (top dose mostly 57 µM), hits mostly inhibitors; actives 0.72% (n = 360,000); HEK-293 ATXN2-luciferase reporter, luminescence, 24 h; note: nearly all actives have a fitted effect of over 55% in size
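qHTS (up to 57 uM final) was run with 24 h compound exposure of reporter cells at 37 °C. Each well was multiplexed: SteadyGlo luminescence measured ATXN2-luciferase expression after a fluorogenic Gly-Phe-AFC viability readout (25 uM final).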
SKNSH spheroid = reduced viability of SK-N-SH 3D spheroids, orthogonal test | SK-N-SH 3D spheroid viability, PI/Hoechst imaging, 72 h | actives 70% (n = 65) | Potency, µM (top dose mostly 30.7 µM), usual class: inhibitors | shares compounds with ATXN2 expr inh
SJ-GBM2 3D tox = SJ-GBM2 spheroid viability loss, orthogonal 3D screen | shares compounds with ATXN2 expr inh | SJ-GBM2 3D spheroid viability, PI/Hoechst imaging, 72 h | Potency, µM (highest dose often 30.7 µM), usual class: inhibitors | actives 80% (n = 65) | AID 1347136
Daoy 3D tox = reduced viability of Daoy 3D spheroids, orthogonal test. shares compounds with ATXN2 expr inh. Daoy 3D spheroid viability, PI/Hoechst imaging, 72 h. Potency, µM (titrated, usually from 30.7 µM), actives largely listed as inhibitors. actives 50% (n = 65). AID 1347137
TC32 3D caspase = activates caspase in TC32 3D spheroids | shares compounds with ATXN2 expr inh | actives 30% (n = 65) | Potency, µM (titrated, usually from 30.7 µM), actives largely listed as inhibitors | TC32 3D spheroids, caspase-3/7 fluorescence imaging, 24 h | AID 1347138
TC32 spheroid = kills TC32 spheroids in orthogonal 3D test; shares compounds with ATXN2 expr inh; TC32 3D spheroid viability, PI/Hoechst imaging, 72 h; Potency, µM (series often up to 30.7 µM), most hits filed as inhibitors; actives 60% (n = 65)
MG63 spheroid = MG-63 (6-TG R) 3D spheroid viability loss | shares compounds with ATXN2 expr inh | actives 50% (n = 65) | MG-63 (6-TG R) 3D spheroid viability, PI/Hoechst imaging, 72 h | Potency, µM (titrated, usually from 30.7 µM), actives largely listed as inhibitors
RD 3D tox = RD 3D spheroid viability loss. shares compounds with ATXN2 expr inh. RD rhabdomyosarcoma 3D spheroid viability, PI/Hoechst imaging, 72 h. Potency, µM (titrated, usually from 30.7 µM), most hits filed as inhibitors. actives 50% (n = 65). AID 1347141
Hits are given with their value; i = inactive; ? = inconclusive; nt = no result shown. Unless noted, calls come from the whole dose curve; as a rule, active = well fitted curve in the direction sought with a large enough effect; inconclusive = small, poorly fitted or top-dose-only effect, or another doubt; inactive = no such curve, though single readings can be large; an effect the other way counts as inactive or inconclusive.

SMILES	ATXN viability	HepG2 tox	TGFb SMAD3 inh	DRD3 agonist	DRD3 antagonist	ATXN2 expr inh	others
Cc1c(C=O)c2ccccc2n1Cc1ccccc1	i	i	?	i	i	i
CN(C)C(=O)Oc1ccc(OCc2nc3ccccc3[nH]2)cc1	i	i	i	i	i	?
CC(=O)Nc1ccc(OC[C@](C)(O)C(=O)Nc2ccc([N+](=O)[O-])c(C(F)(F)F)c2)cc1	nt	nt	nt	nt	nt	i
Cc1c(Cl)cccc1NC(=O)NCCOCCn1c(=O)oc2ccccc21	i	i	?	i	nt	i
CCCCCCC(N)CC(=O)O (stereo not given)	i	i	i	i	i	i
O=c1[nH]c2ccc(Cl)cc2c(N[C@@H]2CN3CCC2CC3)c1-c1nc2ccccc2[nH]1	nt	nt	nt	nt	nt	0.068µM	SKNSH spheroid=0.13µM;SJ-GBM2 3D tox=0.091µM;Daoy 3D tox=0.72µM;TC32 3D caspase=18µM;TC32 spheroid=13µM;MG63 spheroid=6.4µM;RD 3D tox=?
Cc1ccc(O)c(CN2CCC3CCC(C3)C2)c1 (stereo not given)	?	i	i	i	i	i
COc1cc2[nH]c(=O)n(CCCCCC(=O)N3CCN(c4cccc(C(F)(F)F)c4)CC3)c(=O)c2cc1OC	i	i	?	i	nt	i
Oc1cccc(Nc2ncnc3sc4c(c23)CCCC4)c1	i	i	?	i	nt	i
CCCCN(Cc1ccccc1)C1CCN(CCc2ccccc2)CC1	?	i	?	i	?	i
O=C1NCCOC(=O)[C@@H](Cc2ccc(F)cc2)CC/C=C/C[C@@H]1CC(=O)N(CCO)Cc1ccccc1	i	i	i	i	i	i
O=c1[nH]c(O)c(N=Nc2ccc(Cl)c(S(=O)(=O)Nc3ccccc3Cl)c2)c(=O)[nH]1	?	i	i	i	i	i
Cc1cc(SCc2sc(-c3ccc(C(F)(F)F)c(F)c3)nc2C)ccc1OCC(=O)O	nt	nt	nt	nt	nt	i
[H+].[H+].[Hg+2].[O-]B([O-])[O-].[c-]1ccccc1	nt	nt	nt	i	nt	nt
CC(C)Oc1cccc(NC(=O)c2cccn(Cc3ccc4c(c3)OC(F)(F)O4)c2=O)c1	i	i	i	i	i	i
CCn1c(COc2cccc3ccccc23)nnc1SCC(N)=O	?	i	i	i	i	i
Cc1ccccc1CN1CCc2nc(N3CCN(c4ccccn4)CC3)ncc2C1	?	i	i	i	nt	i
CCC1(CC)C(=O)NC(=O)N(C)C1=O	nt	nt	nt	i	nt	nt
CCOC(=O)NC(O)C(Cl)(Cl)Cl (stereo not given)	i	nt	nt	i	nt	i
CCCCCNc1c(C(=O)OCC)c(=O)[nH]c2ccccc12	?	i	i	i	i	i
NS(=O)(=O)c1ccc(-c2ccc(C=C3C(=O)NC(=O)NC3=O)o2)cc1	i	i	i	i	i	i
